Shown is part of a subset that was picked to be rich in hits.
HT1080-NT tox: kills 2HG-producing HT-1080-NT fibrosarcoma cells. Potency, µM (doses to about 46.1 µM), inactives show top-dose activity, negative = less viability, actives largely listed as cytotoxic. HT-1080-NT fibrosarcoma viability, CellTiter-Glo ATP luminescence, 48 h. AID 686970. 360,000 compounds, 1.6% hits;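 also: NT is the 2HG producing partner of a matched IDH1 knockdown line; potency is read from the fitted curve at half-maximal effect; 0% = DMSO-treated cells and -100% = media-only wells without cells; nearly all actives have a fitted effect of over 55% in size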
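Read-out is CellTiter-Glo luminescence after 10 minutes at room temperature, following 48 hours' compound treatment of HT-1080-NT cells (750 cells/well, RPMI, 5% FBS, 37 degrees C).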
IL1B secr inh: inhibitors of inflammasome signaling (IL-1 beta secretion); activity change, % at 57.5 µM; AID 743279; 360,000 compounds, 4.7% hits; THP-1 LPS/ATP IL-1B secretion, AlphaLISA, 16 h; stronger effect = lower value; in the data active = activity change below about -50%; inconclusive = mostly about -30% to -49%
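THP-1 cells pretreated 1 hr with compounds (up to 57.5 uM final), then stimulated with LPS (250 ng/mL final) plus ATP (1.25 mM final); secreted IL-1B measured by AlphaLISA after 16 hr, decreased signal indicating inhibition.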
ALOX12 inh: inhibitors of human 12S-lipoxygenase ALOX12; purified 12hLO, xylenol orange hydroperoxide absorbance; 580,000 compounds, 1.1% hits; P18054; Potency, µM (series often up to 108 µM), inactives show top-dose activity change, negative = inhibition, actives largely listed as inhibitors; also: potency is read from the fitted curve at half-maximal effect
Target sequence (P18054 whole entry, looked up): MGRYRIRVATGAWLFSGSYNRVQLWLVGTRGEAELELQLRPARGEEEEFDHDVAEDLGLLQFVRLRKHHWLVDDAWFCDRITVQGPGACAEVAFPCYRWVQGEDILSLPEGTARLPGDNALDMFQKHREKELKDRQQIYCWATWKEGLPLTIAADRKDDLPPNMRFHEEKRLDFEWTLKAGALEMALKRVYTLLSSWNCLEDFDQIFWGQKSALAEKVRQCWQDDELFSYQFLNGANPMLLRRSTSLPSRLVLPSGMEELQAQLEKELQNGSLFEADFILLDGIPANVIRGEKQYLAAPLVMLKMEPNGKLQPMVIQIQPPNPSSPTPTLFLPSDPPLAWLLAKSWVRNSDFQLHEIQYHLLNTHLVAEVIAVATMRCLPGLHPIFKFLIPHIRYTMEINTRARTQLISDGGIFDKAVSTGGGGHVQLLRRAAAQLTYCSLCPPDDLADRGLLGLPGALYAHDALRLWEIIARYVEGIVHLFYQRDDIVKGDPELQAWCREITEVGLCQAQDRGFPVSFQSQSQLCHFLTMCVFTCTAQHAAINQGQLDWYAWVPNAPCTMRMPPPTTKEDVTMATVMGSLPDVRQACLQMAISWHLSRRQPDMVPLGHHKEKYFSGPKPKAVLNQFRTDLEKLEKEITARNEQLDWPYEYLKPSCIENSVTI
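Hydroperoxide product was detected by ferrous iron/xylenol orange as the 573 to 405 nm absorbance ratio. Arachidonic acid at 40 uM (final) was turned over for 30 min at room temperature by 150 nM human 12hLO, pH 7.0 Hepes buffer, after 15 min compound preincubation.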
DT40 TDP1 CPT: growth inhibition of DT40 Tdp1-/-;hTDP1 cells with camptothecin (screen for TDP1 inhibitors). chicken DT40 Tdp1-/-;hTDP1 cells + 20 nM CPT, ATP luminescence, 48 h. Potency, µM (highest dose often 46.2 µM), for the others: at the highest dose activity change, negative = growth inhibition, most hits filed as inhibitors. 420,000 compounds, 12% hits. AID 686979; also: potency is read from the fitted curve at half-maximal effect; nearly all actives have a fitted effect of over 55% in size
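Chicken DT40 Tdp1-/- cells stably complemented with human TDP1 were seeded at 400 cells/well in medium containing 20 nM camptothecin, exposed to pin-transferred compounds, and grown at 37 °C for at least 48 hr. Viability was read as ATP luminescence.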
HT1080 IDH1KD tx: toxicity to HT-1080 IDH1 knockdown cells (counter line); HT-1080 IDH1 knockdown viability, ATP luminescence, 48 h; Potency, µM (highest dose often 46.1 µM), for the others: at the highest dose activity, negative = toxicity, actives largely listed as cytotoxic; 360,000 compounds, 2% hits; AID 686971;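 also: potency is read from the fitted curve at half-maximal effect; 0% = DMSO wells and -100% = cell-free medium wells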
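IDH1KD HT-1080 cells, 750/well, RPMI + 5% FBS; compound pinned after 2 h settling; 48 h, 37 °C; CellTiter-Glo luminescence; % activity normalised to DMSO and no-cell wells; curves fitted, classed by r2 and efficacy.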
TDP1 cell noCPT: qHTS for Inhibitors of human tyrosyl-DNA phosphodiesterase 1 (TDP1): qHTS in cells in absence of CPT. DT40 Tdp1-/- hTDP1 cells, no CPT, ATP luminescence, 48 h. Potency, µM (series often up to 46.2 µM), without a hit: at the highest dose activity change, negative = growth inhibition, actives largely listed as inhibitors. 420,000 compounds, 15% hits. AID 686978, 2013; also: potency is read from the fitted curve at half-maximal effect; nearly all actives have a fitted effect of over 55% in size
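Luminescent ATP content (CellTiter-Glo) served as the growth readout. Knockout chicken DT40 cells expressing human TDP1 were exposed to compounds without camptothecin for a minimum 48 hr at 37 °C.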
Active calls of the source: *; ? = inconclusive; . = no result given; [ ] = dose if it differs, or a comment. Unless noted, calls follow the shape of the dose curve; as a rule, active = well fitted curve in the direction sought with a large enough effect; inconclusive = small, poorly fitted or top-dose-only effect, or another doubt; inactive = no such curve, though single readings can be large; an effect the other way counts as inactive or inconclusive. Unless noted, % is scaled to controls: 0 for no effect and ±100 for the full control effect.

SMILES | HT1080-NT tox | IL1B secr inh | ALOX12 inh | DT40 TDP1 CPT | HT1080 IDH1KD tx | TDP1 cell noCPT
CCN(CC)S(=O)(=O)c1cc(NC(=O)C2CCN(c3ncnc4sc(C)c(C)c34)CC2)ccc1Cl | ? | -28 | 1% | 15µM* | -26% | 21µM*
CCOC(=O)c1cnc2c(C)c(C)ccc2c1Nc1ccc(S(=O)(=O)Nc2ncccn2)cc1 | 0% | -93* | -16% | 3% | -7% | -4%
O=C(NCCS(=O)(=O)N1CCN(c2ccccc2F)CC1)c1ccccc1Br | . | . | -3% | . | . | .
C#CCOCCOCCOCCNc1nc(N2CCN(C(=O)CCCCCCCCCCNC(=O)[C@H](CO)n3cc(CCCSC)nn3)CC2)nc(N2CCN(C(=O)CCCCCCCCCCNC(=O)[C@H](CCCCN)n3cc(CCO)nn3)CC2)n1 | -10% | -61* | ? | ? | -17% | ?
Cc1nc(C)n(CCNS(=O)(=O)c2ccc(C)c(C)c2)n1 | 5% | 1 | -16% | 9% | 0% | 6%
CN(C(=O)C1CCN(S(=O)(=O)c2cccs2)CC1)C1CCCCC1 | 1% | 12 | -18% | -17% | 4%[9.24 µM] | -16%
COc1ccc(NC(=O)CSC2=Nc3ccccc3C3=NC(CC(=O)NCc4ccc5c(c4)OCO5)C(=O)N23)cc1 (stereo unspecified) | . | . | ? | -23% | . | -8%
Cc1nccnc1N1C[C@H](NC(=O)CN2CC(=O)NC2=O)[C@@H](C2CC2)C1 | . | . | 21% | . | . | .
Cc1ccc(-n2c(C3CCN(C(=O)Cc4ccccc4F)CC3)n[nH]c2=O)cc1 | . | . | -6% | . | . | .
O=C(O)C(Cc1ccc(F)cc1)c1ccccc1 (stereo unspecified) | 10% | 0 | 56% | -26% | 4% | -18%
Cc1cccc(NS(=O)(=O)c2ccc3c(c2)CCN3S(C)(=O)=O)c1C | . | . | -8% | . | . | .
O=C(CC1N=C2c3ccccc3N=C(SCC(=O)Nc3ccc(F)cc3)N2C1=O)NCc1ccc2c(c1)OCO2 (stereo unspecified) | . | . | ? | ? | . | -20%
COc1cc(O)ccc1-c1nc2ccc(Br)cn2c1Nc1ccccc1C | . | . | -16% | 21µM* | . | 9.2µM*
Cc1ccc(CSc2nc3ccccc3c(=O)n2C)cc1 | -23% | 54 | 0% | ? | -14% | ?
CCOc1ccc2nc(Cl)c(C3CC(c4ccccc4)=NN3C(=O)CCC(=O)O)cc2c1 (stereo unspecified) | . | . | -10% | 3% | . | -15%
Cc1cccc(C)c1NC(=O)Cn1nnc(-c2ccc(CN3CCC(C)CC3)cc2)n1 | 5% | -8 | 17% | -1% | 12% | -23%
O=C(NCc1ccncc1)/C(=C/c1cccc([N+](=O)[O-])c1)NC(=O)c1ccccc1 | 6% | -4 | 0% | 1% | 11% | 0%
CC(C)Oc1ccc(CN2C[C@@H](CO)[C@H](c3ccncc3)C2)cc1 | . | . | 52% | . | . | .
CCc1ccc(NC(=O)CSc2c(C)cnc3c2c(=O)n(C)c(=O)n3C)cc1 | . | . | -3% | 23µM* | . | 23µM*
O=C1NC2(CCN(Cc3ccccn3)CC2)COc2ccccc21 | . | . | 71%[176 µM] | . | . | .
C#Cc1ccc([C@@H]2C=C(C(=O)Nc3ccccc3)O[C@H](OCC)[C@H]2CCCO)cc1 | -3% | ? | 6% | 16µM* | -11% | 13µM*
CN1CCC(Nc2ncc3ncnc(Nc4ccc(F)c(Cl)c4)c3n2)CC1 | . | . | ? | ? | . | 21µM*
O=C(CN1CCCc2ccccc21)Nc1cc(S(=O)(=O)N2CCCC2)ccc1Cl | -1% | -4 | -3% | 18µM* | 2% | ?
O=[N+]([O-])c1ccc(/C=C/c2nc3ccc([N+](=O)[O-])cc3[nH]2)cc1 | 2% | -9 | -7% | 5.8µM* | 30% | 4.1µM*
O=C(NC1CCCCC1)C(c1cccs1)N(Cc1cccs1)C(=O)c1ccco1 (stereo unspecified) | 8% | -12 | -27% | 15µM* | -1% | 9.2µM*
SMILES | HT1080-NT tox | IL1B secr inh | ALOX12 inh | DT40 TDP1 CPT | HT1080 IDH1KD tx | TDP1 cell noCPT
c1ccc(CN2CCN(CCOCCOc3ccc4c(c3)CCC4)CC2)cc1 | 16µM* | -60* | 50µM* | ? | ? | 23µM*
Cc1ccc(S(=O)(=O)NCC(c2cccnc2)N2CCc3ccccc32)cc1 (stereo unspecified) | -10% | -1 | -9% | ? | 1% | ?
C/C(=N\NC(=S)Nc1ccc(C(C)C)cc1)c1ccc2c(c1)OCO2 | -23% | -17 | ? | ? | -27% | 23µM*
Cc1cc(C=O)c(C)n1-c1ccc(N2CCCCC2)c([N+](=O)[O-])c1 | -21% | ? | -24% | 8.2µM* | -22% | 21µM*
O=c1[nH]c(=O)n(Cc2ccco2)c2nccc(-c3ccc(-c4ccccc4)cc3)c12 | . | . | -3% | . | . | .
CCOc1ccc(Oc2nc(NCC(C)C)nc(OC)n2)nn1 | 1% | 0 | -3% | 14% | 2% | -12%
CC(C)Cn1c(N)c(C(=O)COC(=O)/C=C/c2cccs2)c(=O)n(C)c1=O | ? | -4 | -19% | ? | -13% | 16µM*

Bioassay records deposited in PubChem BioAssay by National Center for Advancing Translational Sciences (NCATS).
